Results taken from PubChem BioAssay (NCI).
Compounds without any hit were thinned out: in the full panel of roughly 83,000, 20% have a hit.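 Plates (96-well) were seeded with cells, treated with compound at one concentration, and incubated for 48 hours before percent growth was determined.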 Activity calls are given as the source filed them.

test system: KM12 colon; experiment: NCI-60 one-dose screen, 48 h (100 = growth as untreated, 0 = no growth, -100 = all killed); conditions: 10 µM unless noted
Protocol: Growth inhibition of the KM12 human tumor cell line is measured as a screen for anti-cancer activity. Cells are grown in 96 well plates and exposed to the test compound for 48 hours. Compounds are tested at a single concentration, which is 10^-5 M for most compounds. The reported endpoint is percent growth (GI% or GIPRCNT), where numbers from 0 - 100% represent growth inhibition, and numbers from -100% - 0 represent cell death. For example, a value of 40 represents 60% growth inhibition. A value of 0 means no net growth occurred over the course of the experiment. A value of -40 indicates 40% of cells at the beginning of the experiment died by the end of the experiment. A value of -100 means all cells are dead at the end of the experiment.
NCI-60 Human Tumor Cell Lines Screen was performed using the standard one-dose NCI protocol, which is described in more detail at https://dtp.cancer.gov/discovery_development/nci-60/default.htm.
Compounds with GIPRCNT values below 10 were considered active. Activity score was based on GIPRCNT using the following formula: […]
Score is 0 for GIPRCNT values of 100 or above, 50 for GIPRCNT values of 0, and 100 for GIPRCNT values of -100.

Row | SMILES | growth
1 | O=C1CCCN1C1CCN(Cc2cc3ccccc3[nH]c2=O)c2ccccc21 (stereo not given) | 98.1% (inactive)
2 | O=c1[nH]c(=O)n(C2CC(O)C(CO)O2)cc1C(F)(F)F (stereo not given) | 51.8% (inactive)
3 | COc1ccc(/C(=C2\O[C@@H]([C@H](O)CO)[C@H]3OC(C)(C)O[C@@H]23)c2cc(OC)c(OC)c(OC)c2)cc1O | 9.46% (active)
4 | C=C(C)[C@H]1CC/C(C)=C/CC[C@]2(C)O[C@H]2CC/C(COC(C)=O)=C\C1=O | 143% (inactive)
5 | N#Cc1ccc(NC(=O)Nc2ccc(Oc3ccc(NC(=O)Nc4ccc(C#N)cc4)cc3)cc2)cc1 | 9.37% (active)
6 | O=C(CSc1nnc(Nc2ccccc2)s1)NCCc1ccc(F)cc1 | 111% (inactive)
7 | O=C(Cc1ccccn1)C(F)(F)C(F)(F)C(F)(F)F | 135% (inactive)
8 | Cc1nc(N)[nH]c(=O)c1C | 122% (inactive)
9 | CC(=O)NCCSC(=O)C(=O)SCCNC(C)=O | 107% (inactive)
10 | NNC(=O)NO | 98.2% (inactive)
11 | O=C1OCCCCCCCCCC#Cc2ccccc21 | 136% (inactive)
12 | CCC(CC)NCCCCCNc1cc(OC)cc2cccnc12 | 98.6% (inactive)
13 | CCCn1cnc2c1c(=O)n(CCCCC(C)=O)c(=O)n2C | 114% (inactive)
14 | COc1ccc2c(c1)C(=O)c1c-2c(=O)n(CCCCCCC(=O)NO)c2ccccc12 | 10.9% (inactive)
15 | CCN(CC)c1ccc(CN(CC(=O)c2ccc(Cl)c(Cl)c2)Cc2ccccc2)cc1 | 109% (inactive)
16 | O=C1C(Cl)=C(N=Nc2c(Cl)c(O)c3ccccc3c2O)C(=O)c2ccccc21 | 86.4% (inactive)
17 | CCOC(=O)c1c2c(c(C)n1Cc1ccccc1)-c1nc(N)ncc1CC2 | 100% (inactive)
18 | N#CCCCCCn1c2ccccc2c2c3c(c4c5ccccc5[nH]c4c21)C(=O)N(O)C3=O | 4.16% (active)
19 | c1ccc(Nc2nnc(-c3cc(-c4cccnc4)n(-c4ccccc4)n3)s2)cc1 | 60.3% (inactive)
20 | Nc1nc2ncc(CCNc3ccc(C(=O)NC(CCC(=O)O)C(=O)O)cc3)nc2c(=O)[nH]1 (stereo not given) | 110% (inactive)

Row | SMILES | growth
21 | Cc1nn(-c2ccccc2)c2ncc3c(c12)C(=O)N(Cc1ccccc1)C3=O | 85.8% (inactive)
22 | Clc1cc(Cl)c(OCC#CI)cc1Cl | 82.1% (inactive)
23 | Cc1cc(Cl)ccc1Nc1nc(C(F)(F)F)ccc1C(=O)NCC(=O)N/N=C/c1c(Cl)cccc1Cl | 50.4% (inactive)
24 | c1cnc2n[nH]c(Nc3ncnc4c3sc3ncccc34)c2c1 | 103% (inactive)
25 | c1csc([C@@H]2C[C@@H]3Cc4ccc5ccccc5c4N2O3)c1 | 103% (inactive)
26 | COc1cc2c(cc1OCCCCCn1c(-c3ccc(OCc4ccccc4)cc3)nc3cc(N4CCOCC4)ccc31)N=C[C@@H]1CCCN1C2=O | -26.7% (active)
27 | CN1C(=O)/C(=C/c2nc(-c3cccc(F)c3)n3ccccc23)c2ccccc21 | 94.1% (inactive)
28 | CCC(C)CC(C)C(=O)c1c(O)ccn(OC)c1=O (stereo not given) | 102% (inactive)
29 | CCOc1ccccc1C(=O)OCC(=O)Nc1cccc(S(=O)(=O)N(C)C)c1 | 104% (inactive)
30 | CCCOc1ccc2c(c1)CC[C@@H]1[C@@H]2CC[C@@]2(C)[C@H]1CC[C@]2(C)O | 35.6% (inactive)
31 | CCOC(=O)c1c(C)nc(C)c(C(=O)OCC)c1-c1cccnc1 | 110% (inactive)
32 | Oc1[nH]c2ccccc2c1/C=c1/ccc2c(c1)N=C(c1cc(F)cc(F)c1)N=2 | 34% (inactive)
33 | CCC(C)(C)C(=O)O[C@H]1C[C@@H](C)C=C2C=C[C@H](C)[C@H](CC[C@@H]3C[C@@H](O)CC(=O)O3)[C@H]21 | 90.7% (inactive)
34 | CCCCCCCCCCSc1ncnc2nc[nH]c12 | 85.1% (inactive)
35 | O=C1Nc2ccc(F)cc2/C1=C/c1nc(-c2ccc(F)cc2)n2ccccc12 | 87.6% (inactive)
36 | COc1ccc(-c2csc(NC(=O)c3cc(O)c(O)c(O)c3)n2)cc1 | 84.8% (inactive)
37 | O=C(Nc1nc2ccccc2s1)c1cc(-c2ccc(F)cc2)n2nc(-c3ccccc3)cc2n1 | 68.7% (inactive)
38 | Cc1nn(-c2ccc(Cl)cc2)c2nc3c(nc12)C(=O)C(=O)c1ccccc1-3 | 61.9% (inactive)
39 | CSC1=Nc2c(c(C)c(-c3ccccc3)n2CCCN2CCCCC2)C2=NC(=O)C[C@H](C)N12 | 2.35% (active)
40 | CCOC(=O)c1cc(-c2cccnc2)nc2c(Cl)cc(Cl)cc12 | 102% (inactive)
